Data on eight sequences can be found in PMC7862700, “An all-to-all approach to the identification of sequence-specific readers for epigenetic DNA modifications on cytosine”.

Holding throughout (test): DAPPL (digital affinity profiling via proximity ligation, sequencing); 10 mM Tris-HCl pH 7.5, 50 mM NaCl, 1 mM DTT, 4% glycerol, room temperature, 30 min; GST-TFs on glutathione beads, 16-mer random dsDNA library, 0.1% formaldehyde crosslink after washing; high values mean tight binding
What all share (conditions): protein: recombinant; tags: N-terminal GST; dsDNA, one strand shown

For one assay, the target named is T1, FLI1 (Homo sapiens, UniProt Q01543 1-452).
T1 sequence: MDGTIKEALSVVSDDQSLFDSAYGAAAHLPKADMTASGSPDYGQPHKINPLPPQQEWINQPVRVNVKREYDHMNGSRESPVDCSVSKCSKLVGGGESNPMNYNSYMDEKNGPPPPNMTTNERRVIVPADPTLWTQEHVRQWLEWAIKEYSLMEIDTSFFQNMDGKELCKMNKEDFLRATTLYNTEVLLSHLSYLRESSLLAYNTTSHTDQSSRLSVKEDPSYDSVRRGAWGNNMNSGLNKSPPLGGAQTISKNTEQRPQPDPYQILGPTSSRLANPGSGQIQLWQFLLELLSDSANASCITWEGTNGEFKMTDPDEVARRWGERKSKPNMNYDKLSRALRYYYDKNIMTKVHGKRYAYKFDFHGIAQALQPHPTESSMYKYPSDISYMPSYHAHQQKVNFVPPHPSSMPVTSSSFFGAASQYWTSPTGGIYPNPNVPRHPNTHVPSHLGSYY
The method, boiled down: (§1)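 Binding signal is defined as a hexamer's read frequency for one factor over its frequency for the tag-only sample. To obtain reads, GST-fused human transcription factors were expressed in yeast, captured on glutathione beads, barcoded with DNA and pooled with that sample. Pools met 200 nmole of a 16-mer random double-stranded DNA library in Tris/NaCl/DTT/glycerol buffer for 30 min at room temperature before washing, 0.1% formaldehyde crosslinking, proximity ligation (BsaI/T4 ligase, 1 h, 37 °C), PCR and Illumina NextSeq500 sequencing.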

For a further assay, the target named is T2, ELK1 (Homo sapiens, UniProt P19419 1-428).
T2 sequence: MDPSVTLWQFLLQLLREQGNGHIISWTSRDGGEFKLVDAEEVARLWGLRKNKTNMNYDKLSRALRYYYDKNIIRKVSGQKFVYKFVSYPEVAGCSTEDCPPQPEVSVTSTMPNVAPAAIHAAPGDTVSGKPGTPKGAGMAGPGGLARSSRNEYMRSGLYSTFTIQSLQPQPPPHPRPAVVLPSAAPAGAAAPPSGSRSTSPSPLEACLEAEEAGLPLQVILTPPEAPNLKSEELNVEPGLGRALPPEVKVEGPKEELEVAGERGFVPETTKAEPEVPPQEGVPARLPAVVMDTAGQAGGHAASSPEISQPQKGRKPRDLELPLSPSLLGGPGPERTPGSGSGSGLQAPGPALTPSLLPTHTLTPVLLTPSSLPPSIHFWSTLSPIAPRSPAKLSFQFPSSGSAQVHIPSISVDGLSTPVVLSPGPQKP
In short, it runs like this: as §1

A further assay deals with T3, GABPA (Homo sapiens, UniProt Q06546 1-454).
T3 sequence: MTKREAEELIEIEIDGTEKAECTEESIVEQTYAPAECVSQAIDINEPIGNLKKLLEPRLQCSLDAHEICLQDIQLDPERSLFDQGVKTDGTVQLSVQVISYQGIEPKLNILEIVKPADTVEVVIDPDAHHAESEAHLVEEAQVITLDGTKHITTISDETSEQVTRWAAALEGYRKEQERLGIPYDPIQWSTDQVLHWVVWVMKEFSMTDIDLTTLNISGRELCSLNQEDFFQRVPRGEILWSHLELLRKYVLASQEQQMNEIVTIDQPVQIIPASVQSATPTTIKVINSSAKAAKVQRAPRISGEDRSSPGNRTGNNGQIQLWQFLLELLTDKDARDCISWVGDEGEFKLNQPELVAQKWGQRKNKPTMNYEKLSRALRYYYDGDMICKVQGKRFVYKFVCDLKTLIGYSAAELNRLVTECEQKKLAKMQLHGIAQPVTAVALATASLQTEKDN
In short, it runs like this: as §1

The target of a further assay is T4, ERG (Homo sapiens, UniProt P11308 1-479).
T4 sequence: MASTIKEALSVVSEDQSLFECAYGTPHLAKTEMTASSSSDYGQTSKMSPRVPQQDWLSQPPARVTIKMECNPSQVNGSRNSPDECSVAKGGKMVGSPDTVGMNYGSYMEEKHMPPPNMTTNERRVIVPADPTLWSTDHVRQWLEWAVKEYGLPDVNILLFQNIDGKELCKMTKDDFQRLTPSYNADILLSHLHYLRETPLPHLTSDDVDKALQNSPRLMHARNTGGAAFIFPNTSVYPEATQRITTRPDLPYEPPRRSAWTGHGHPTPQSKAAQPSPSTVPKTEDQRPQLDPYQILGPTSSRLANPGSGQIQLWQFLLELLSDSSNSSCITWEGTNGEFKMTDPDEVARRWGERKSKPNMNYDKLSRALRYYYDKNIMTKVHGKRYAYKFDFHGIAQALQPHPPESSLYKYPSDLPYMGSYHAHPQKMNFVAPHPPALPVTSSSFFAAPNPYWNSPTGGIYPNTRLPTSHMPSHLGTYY
The method, boiled down: as §1

The target of the next assay is ELF1 (Homo sapiens, UniProt P32519 1-619). In short, it runs like this:
as §1

Another assay concerns the target T5, EHF (Homo sapiens, UniProt Q9NZC4 1-300).
T5 sequence: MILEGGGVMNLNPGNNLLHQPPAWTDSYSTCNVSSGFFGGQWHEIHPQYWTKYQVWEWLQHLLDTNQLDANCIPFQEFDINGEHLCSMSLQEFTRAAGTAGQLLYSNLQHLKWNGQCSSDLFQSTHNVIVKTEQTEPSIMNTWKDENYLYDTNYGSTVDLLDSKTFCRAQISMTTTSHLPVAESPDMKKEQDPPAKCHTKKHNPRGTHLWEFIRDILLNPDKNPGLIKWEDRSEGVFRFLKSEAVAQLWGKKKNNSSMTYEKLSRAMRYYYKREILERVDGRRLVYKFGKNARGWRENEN
In short, it runs like this: as §1

For another assay, the target named is SPI1 (Homo sapiens, UniProt P17947 1-270). The method, boiled down: as §1
For the next assay, the target named is SPIB (Homo sapiens, UniProt Q01892 1-262). In short, it runs like this: as §1
SPIB, sequence (Q01892 whole entry): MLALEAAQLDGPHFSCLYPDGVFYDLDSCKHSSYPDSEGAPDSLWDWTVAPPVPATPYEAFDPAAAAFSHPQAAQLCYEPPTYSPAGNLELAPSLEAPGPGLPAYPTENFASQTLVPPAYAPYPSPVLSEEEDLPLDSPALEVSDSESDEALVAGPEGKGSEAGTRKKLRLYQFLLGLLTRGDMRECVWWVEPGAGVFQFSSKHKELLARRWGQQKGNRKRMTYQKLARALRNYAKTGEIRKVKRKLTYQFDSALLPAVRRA
For another assay, the target named is T6, ELK3 (Homo sapiens, UniProt P41970 1-407).
T6 sequence: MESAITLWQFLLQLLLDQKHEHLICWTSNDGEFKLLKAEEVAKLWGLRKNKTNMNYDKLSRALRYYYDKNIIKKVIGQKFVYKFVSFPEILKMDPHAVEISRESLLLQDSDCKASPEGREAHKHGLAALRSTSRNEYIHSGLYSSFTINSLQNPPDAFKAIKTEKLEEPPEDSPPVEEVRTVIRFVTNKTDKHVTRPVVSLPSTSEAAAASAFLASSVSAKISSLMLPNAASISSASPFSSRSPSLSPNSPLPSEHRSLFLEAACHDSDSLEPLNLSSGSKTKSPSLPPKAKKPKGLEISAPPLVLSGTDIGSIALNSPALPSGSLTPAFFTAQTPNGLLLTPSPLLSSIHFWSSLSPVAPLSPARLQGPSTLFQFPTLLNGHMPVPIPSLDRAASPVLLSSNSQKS
In short, it runs like this: as §1

ELF1, sequence (P32519 whole entry): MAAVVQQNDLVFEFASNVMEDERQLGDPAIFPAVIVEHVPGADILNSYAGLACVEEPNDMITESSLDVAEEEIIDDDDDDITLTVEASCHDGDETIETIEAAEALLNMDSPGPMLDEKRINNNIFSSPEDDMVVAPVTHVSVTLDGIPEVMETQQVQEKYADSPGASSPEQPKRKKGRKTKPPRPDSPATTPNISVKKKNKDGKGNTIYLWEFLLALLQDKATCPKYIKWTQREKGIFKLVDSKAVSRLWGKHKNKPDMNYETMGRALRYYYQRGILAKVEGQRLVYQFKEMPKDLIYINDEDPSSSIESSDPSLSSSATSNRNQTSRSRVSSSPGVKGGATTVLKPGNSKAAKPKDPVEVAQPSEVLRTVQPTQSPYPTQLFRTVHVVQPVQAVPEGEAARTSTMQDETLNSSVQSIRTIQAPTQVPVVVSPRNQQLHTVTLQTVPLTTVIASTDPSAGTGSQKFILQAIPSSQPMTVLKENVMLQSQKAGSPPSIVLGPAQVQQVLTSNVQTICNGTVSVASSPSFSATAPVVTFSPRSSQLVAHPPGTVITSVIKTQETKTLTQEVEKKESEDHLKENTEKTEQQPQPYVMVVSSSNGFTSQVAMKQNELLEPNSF

For the sequence AAAATG, the binding signal is 1.17 fold enrichment (6-mer frequency, TF over GST control) with FLI1; 1.15 fold enrichment (6-mer frequency, TF over GST control) with ELK1; 1.16 fold enrichment (6-mer frequency, TF over GST control) in the assay with GABPA; 1.2 fold enrichment (6-mer frequency, TF over GST control) in the assay with ERG; 1.15 fold enrichment (6-mer frequency, TF over GST control) with ELF1; 1.21 fold enrichment (6-mer frequency, TF over GST control) in the assay with EHF. Besides, the binding signal was 1.37 fold enrichment (6-mer frequency, TF over GST control) in the assay with SPI1; 1.26 fold enrichment (6-mer frequency, TF over GST control) with SPIB; 1.18 fold enrichment (6-mer frequency, TF over GST control) with ELK3.

As for TTCTCC, the binding signal in the assay with FLI1 was 1.42 fold enrichment (6-mer frequency, TF over GST control); with ELK1 it was 1.45 fold enrichment (6-mer frequency, TF over GST control); with GABPA, 1.6 fold enrichment (6-mer frequency, TF over GST control); in the assay with ERG it was 1.43 fold enrichment (6-mer frequency, TF over GST control); in the assay with ELF1, 1.56 fold enrichment (6-mer frequency, TF over GST control); with EHF, 1.62 fold enrichment (6-mer frequency, TF over GST control). In addition, the binding signal was 1.63 fold enrichment (6-mer frequency, TF over GST control) with SPI1; 1.61 fold enrichment (6-mer frequency, TF over GST control) with SPIB; 1.6 fold enrichment (6-mer frequency, TF over GST control) in the assay with ELK3.

For TTCAAG, the binding signal with FLI1 is 1.22 fold enrichment (6-mer frequency, TF over GST control); with ELK1 it was 1.22 fold enrichment (6-mer frequency, TF over GST control); in the assay with GABPA it was 1.25 fold enrichment (6-mer frequency, TF over GST control); with ERG, 1.24 fold enrichment (6-mer frequency, TF over GST control); with ELF1, 1.28 fold enrichment (6-mer frequency, TF over GST control); with EHF, 1.3 fold enrichment (6-mer frequency, TF over GST control). The binding signal with SPI1 is 1.2 fold enrichment (6-mer frequency, TF over GST control); in the assay with SPIB it was 1.29 fold enrichment (6-mer frequency, TF over GST control); with ELK3, 1.22 fold enrichment (6-mer frequency, TF over GST control).

On to GATGAC, for which the binding signal was 1.58 fold enrichment (6-mer frequency, TF over GST control) with FLI1; 1.51 fold enrichment (6-mer frequency, TF over GST control) with ELK1; 1.62 fold enrichment (6-mer frequency, TF over GST control) in the assay with GABPA; 1.59 fold enrichment (6-mer frequency, TF over GST control) in the assay with ERG; 1.6 fold enrichment (6-mer frequency, TF over GST control) with ELF1; 1.43 fold enrichment (6-mer frequency, TF over GST control) in the assay with EHF. Besides, the binding signal in the assay with SPI1 is 1.58 fold enrichment (6-mer frequency, TF over GST control); with SPIB, 1.45 fold enrichment (6-mer frequency, TF over GST control); with ELK3, 1.45 fold enrichment (6-mer frequency, TF over GST control).

Consider ATGCTC, for which the binding signal is 1.43 fold enrichment (6-mer frequency, TF over GST control) with FLI1; 1.31 fold enrichment (6-mer frequency, TF over GST control) in the assay with ELK1; 1.36 fold enrichment (6-mer frequency, TF over GST control) in the assay with GABPA; 1.34 fold enrichment (6-mer frequency, TF over GST control) with ERG; 1.36 fold enrichment (6-mer frequency, TF over GST control) with ELF1; 1.34 fold enrichment (6-mer frequency, TF over GST control) with EHF. In addition, the binding signal in the assay with SPI1 was 1.41 fold enrichment (6-mer frequency, TF over GST control); with SPIB, 1.35 fold enrichment (6-mer frequency, TF over GST control); in the assay with ELK3, 1.27 fold enrichment (6-mer frequency, TF over GST control).

Regarding CGATTA, the binding signal in the assay with FLI1 was 1.15 fold enrichment (6-mer frequency, TF over GST control); with ELK1, 1.07 fold enrichment (6-mer frequency, TF over GST control); with GABPA, 1.17 fold enrichment (6-mer frequency, TF over GST control); with ERG it was 1.16 fold enrichment (6-mer frequency, TF over GST control); with ELF1 it was 1.15 fold enrichment (6-mer frequency, TF over GST control); in the assay with EHF, 1.11 fold enrichment (6-mer frequency, TF over GST control). For the same sequence, the binding signal with SPI1 is 1.09 fold enrichment (6-mer frequency, TF over GST control); in the assay with SPIB it was 1.13 fold enrichment (6-mer frequency, TF over GST control); with ELK3, 1.19 fold enrichment (6-mer frequency, TF over GST control).

On to ATTCTG, for which the binding signal with FLI1 was 1.35 fold enrichment (6-mer frequency, TF over GST control); with ELK1, 1.23 fold enrichment (6-mer frequency, TF over GST control); in the assay with GABPA it was 1.33 fold enrichment (6-mer frequency, TF over GST control); with ERG, 1.21 fold enrichment (6-mer frequency, TF over GST control); in the assay with ELF1, 1.26 fold enrichment (6-mer frequency, TF over GST control); with EHF, 1.34 fold enrichment (6-mer frequency, TF over GST control). Moreover, the binding signal with SPI1 is 1.27 fold enrichment (6-mer frequency, TF over GST control); with SPIB, 1.15 fold enrichment (6-mer frequency, TF over GST control); with ELK3, 1.37 fold enrichment (6-mer frequency, TF over GST control).

Regarding CCTTAA, the binding signal was 1.38 fold enrichment (6-mer frequency, TF over GST control) in the assay with FLI1; 1.24 fold enrichment (6-mer frequency, TF over GST control) with ELK1; 1.27 fold enrichment (6-mer frequency, TF over GST control) with GABPA; 1.31 fold enrichment (6-mer frequency, TF over GST control) with ERG; 1.35 fold enrichment (6-mer frequency, TF over GST control) with ELF1; 1.34 fold enrichment (6-mer frequency, TF over GST control) with EHF. The binding signal with SPI1 was 1.4 fold enrichment (6-mer frequency, TF over GST control); with SPIB it was 1.45 fold enrichment (6-mer frequency, TF over GST control); with ELK3 it was 1.2 fold enrichment (6-mer frequency, TF over GST control).
